Max response and Potency data for 23 compounds are collected here from PubChem BioAssay (NCATS).

Records with an inconclusive call do not appear. Unmarked numbers belong to inactive results. Calls of active or inactive are those of the source. Calls follow the shape of the dose curve; as a rule, active = well fitted inhibition curve with a large enough effect; inconclusive = small, poorly fitted or top-dose-only effect; inactive = flat fitted curve, though single readings scatter. Positions of bridges follow the written chain, without caps; N, C: chain ends. Non-standard residues stand in square brackets, D forms with d. Residues, ends and D or L forms follow the SMILES beside them. ξ: configuration not given here. *: point of attachment. Octanoyl(6-Me) = CCC(C)CCCCC(=O)*; ξThr(3R) = C[C@@H](O)C(N)C(=O)O; dDab = NCC[C@@H](N)C(=O)O; Dab = NCC[C@H](N)C(=O)O
% is scaled to controls: 0 for no effect and ±100 for the full control effect; potency is read from the fitted curve at half-maximal effect.

For the assay, the system named is HaCat. The assay can be described thus: Cytotoxic Profiling of Annotated Libraries Using Quantitative High-Throughput Screening (AID 1296008). Also: nearly all actives have a fitted effect of over 60% in size. Particulars: Five cell lines viability, CellTiter-Glo ATP luminescence, 48-72 h; max response: stronger effect = lower value. The gist of the method:
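Cells exposed to compounds for 48 or 72 hr at 37 degrees Celsius. Viability read as ATP-coupled luminescence with CellTiter-Glo after 10 min at room temperature.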
For `COc1ccc(C[C@@H](C)[C@@H](C)Cc2ccc(OC)c(OC)c2)cc1OC`, the max response was 3.58%.

In the case of `CC(=O)[C@]1(O)Cc2c(O)c3c(c(O)c2[C@@H](O[C@H]2C[C@H](N)[C@@H](O)[C@H](C)O2)C1)C(=O)c1ccccc1C3=O`, the Potency is 743 nM (active). With `CC(C)(O)[C@H]1CC[C@@](C)([C@H]2[C@@H](O)C[C@@]3(C)[C@@H]4C[C@H](O[C@@H]5O[C@H](CO)[C@@H](O)[C@H](O)[C@@H]5O)[C@H]5C(C)(C)[C@@H](O[C@@H]6OC[C@@H](O)[C@H](O)[C@@H]6O)CC[C@@]56C[C@@]46CC[C@]23C)O1`, the max response was -6.06%.

Regarding `COC1=C(OC)C(=O)C(CC=C(C)CCC=C(C)CCC=C(C)CCC=C(C)CCC=C(C)CCC=C(C)CCC=C(C)CCC=C(C)CCC=C(C)CCC=C(C)C)=C(C)C1=O`, the max response is -8.05%. With `C[C@H](CCC(=O)O)[C@H]1CCC2C3C[C@H](O)[C@@H]4C[C@H](O)CC[C@]4(C)C3CC[C@@]21C` (stereo partly drawn), the max response is -16.1%.

For `CCOC(=O)C=C[C@H](C[C@@H]1CCNC1=O)NC(=O)[C@@H](CC(=O)[C@@H](NC(=O)c1cc(C)on1)C(C)C)Cc1ccc(F)cc1`, the max response was -7.58%.

For `CNC(=O)c1ccc(Nc2cc(Nc3ccccc3S(=O)(=O)C(C)C)c3cc[nH]c3n2)nc1`, the Potency is 2960 nM (active).

As for `Cc1cnc(NC(=O)Nc2cc(Br)c(C)cc2OC[C@@H]2CNCCO2)cn1`, the max response is 1.25%. In the case of `C=C1CCC2[C@](C)(CO)C(O)CC[C@]2(C)C1CC=C1C(=O)OCC1O` (stereo partly drawn), the max response is -3.92%. The same measure, in the same setting: next, `CC(C)N(CC[C@H](c1ccccc1)c1cc(CO)ccc1O)C(C)C`: -1.81%. On to `FC(F)c1nc2ccccc2n1-c1nc(N2CCOCC2)nc(N2CCOCC2)n1`, for which the Potency is 3260 nM (active). In the case of `CON=C(C(=O)N[C@@H]1C(=O)N2C(C(=O)O)=C(CSC(=O)c3ccco3)CS[C@H]12)c1csc(N)n1`, the max response is 1.07%. In the case of `C[C@@H]1[C@H](C)CC[C@]2(C(=O)O)CC[C@]3(C)C(=CC[C@@H]4[C@@]5(C)C[C@@H](O)[C@H](O)[C@@](C)(CO)[C@H]5CC[C@]43C)[C@@H]12`, the max response is 2.03%. Turning to `Nc1ccn(C2CO[C@H](CO)O2)c(=O)n1` (stereo partly drawn), the max response is 1.07%. For the compound `O=C(CN1C(=O)C2(CCCC2)NC[C@H]1c1cc(F)cc(F)c1)Nc1ccc2c(c1)C[C@@]1(C2)C(=O)Nc2ncccc21`, the max response was 3.79%. As for `Nc1nc(=O)n([C@H]2C[C@H](O)[C@@H](CO)O2)cc1F`, the Potency is 11.8 nM (active). For `CCC(C)CCCCC(=O)N[C@@H](CCN)C(=O)NC(C(=O)N[C@H](CCN)C(=O)N[C@@H]1CCNC(=O)C([C@@H](C)O)NC(=O)[C@@H](CCN)NC(=O)[C@@H](CCN)NC(=O)[C@@H](CC(C)C)NC(=O)[C@H](Cc2ccccc2)NC(=O)[C@H](CCN)NC1=O)[C@@H](C)O` (stereo partly drawn) ({Octanoyl(6-Me)}-[Dab][ξThr(3R)][dDab][dDab][Dab]F[dL][dDab][dDab][ξThr(3R)]; lactam 4-C), the max response was 0.455%. Still for that read-out and setting: next, `CN[C@H]1[C@@H](O)[C@@H]2O[C@@H]3O[C@H](C)CC(=O)[C@]3(O)O[C@@H]2[C@@H](NC)[C@H]1O`: -0.114%; `O=C1c2c(O)cccc2[C@@H]([C@@H]2O[C@H](CO)[C@@H](O)[C@H](O)[C@H]2O)c2cc(CO)cc(O)c21`: -8.19%; `CC(=O)N[C@@H]1[C@H](O[C@@H]2c3ccc(c(Cl)c3)Oc3cc4cc(c3O[C@H]3O[C@H](CO)[C@@H](O)[C@H](O)[C@H]3NC(=O)CCCCCCCC(C)C)Oc3ccc(cc3Cl)C[C@H]3NC(=O)[C@H](N)c5ccc(O)c(c5)Oc5cc(O)cc(c5)[C@H](NC3=O)C(=O)N[C@H]4C(=O)N[C@H]3C(=O)N[C@@H]2C(=O)N[C@@H](C(=O)O)c2cc(O)cc(O[C@H]4O[C@H](CO)[C@@H](O)[C@H](O)[C@H]4O)c2-c2cc3ccc2O)O[C@H](CO)[C@@H](O)[C@@H]1O`: 2.16%. Still for that read-out and setting: the result for `O=c1ccn([C@@H]2O[C@H](CO)[C@H](O)[C@@H]2F)c(=O)[nH]1` reads 4.18%; that for `CON=C(C(=O)N[C@@H]1C(=O)N2C(C(=O)O)=C(Cn3ccc(=N)n3CCO)CS[C@H]12)c1csc(N)n1`, 4.51%. With `O=C(C=Cc1ccc(CN(CCO)CCc2c[nH]c3ccccc23)cc1)NO`, the Potency is 526 nM (active).
